Consider nine molecules from PubChem BioAssay (NCI).

This is part of a sample that, as a whole, favours compounds with a hit. Of some 83,000 tested, about 20% had one in any assay.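 Cells were grown in 96-well plates and exposed to the test compound at a single concentration for 48 hours; results are reported as percent growth, with values below 10 considered active.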 A number with no mark means an inactive call. Activity calls are given as the source filed them.

Among the test systems are SR leukemia; RPMI-8226 leukemia; OVCAR-8 ovarian; OVCAR-5 ovarian; OVCAR-4 ovarian; SK-OV-3 ovarian; IGROV1 ovarian; OVCAR-3 ovarian; HS 578T breast; NCI/ADR-RES ovarian; T-47D breast; BT-549 breast; MDA-MB-435 melanoma; SW-620 colon; MCF7 breast; HCT-116 colon; HCC-2998 colon; KM12 colon.
Holding throughout (assay): NCI-60 one-dose screen, 48 h (100 = growth as untreated, 0 = no growth, -100 = all killed)
What all share (details): 10 µM unless noted

`Cc1nn(-c2ccccc2)c2ncnc(N/N=C/c3cccc(O)c3)c12`: the growth in the test with SR leukemia was 30.8%; with RPMI-8226 leukemia it was 22.7%; with OVCAR-8 ovarian, 59.2%; in the test on OVCAR-5 ovarian it was 77.1%; with OVCAR-4 ovarian, 30.2%; in the test on SK-OV-3 ovarian, 88.4%. Further, the growth in the test on IGROV1 ovarian is 54.9%; in the test with OVCAR-3 ovarian, 41.5%; with HS 578T breast, 56.9%; with NCI/ADR-RES ovarian, 23.3%; in the test with T-47D breast, 17.8%; in the test with BT-549 breast, 46.8%. For the same molecule, the growth in the test with MDA-MB-435 melanoma is 3.94% (active); in the test on SW-620 colon it was 34%; in the test with MCF7 breast it was 17.8%; with HCT-116 colon, 24%; in the test with HCC-2998 colon, 72.6%; in the test with KM12 colon, 29.3%.
With `COc1c(N2CC3CCCNC3C2)c(F)cc2c(=O)c(C(=O)N/N=C/c3ccc(Br)cc3)cn(C3CC3)c12` (configuration not stated), the growth in the test on SR leukemia is -28.1% (active); in the test on RPMI-8226 leukemia, 65.8%; in the test on OVCAR-8 ovarian it was 90.3%; in the test with OVCAR-5 ovarian it was 92.8%; in the test on OVCAR-4 ovarian, 90.1%; with SK-OV-3 ovarian it was 99.6%. Further, the growth was 75.2% in the test with IGROV1 ovarian; 81.7% in the test on OVCAR-3 ovarian; 88.4% with HS 578T breast; 90.1% with NCI/ADR-RES ovarian; 84.3% with T-47D breast; 114% with BT-549 breast. Moreover, the growth is 84.7% in the test with MDA-MB-435 melanoma; 89.6% in the test with SW-620 colon; 52.4% in the test with MCF7 breast; 50.5% in the test with HCT-116 colon; 92.2% in the test on HCC-2998 colon; 97.3% in the test with KM12 colon.
As to `C#CCNC1CCC(c2csc(C#C)n2)=C1C` (configuration not stated), the growth was 2.46% (active) in the test on SR leukemia; -28.1% (active) with RPMI-8226 leukemia; 40.5% in the test on OVCAR-8 ovarian; 76% in the test on OVCAR-5 ovarian; 90.3% in the test on OVCAR-4 ovarian; 92.7% in the test on SK-OV-3 ovarian. Also, the growth was -63.6% (active) in the test with IGROV1 ovarian; -21.9% (active) in the test with OVCAR-3 ovarian; 90.7% in the test on HS 578T breast; 33.9% in the test on NCI/ADR-RES ovarian; 65.3% with T-47D breast; 86.3% with BT-549 breast. Besides, the growth in the test on MDA-MB-435 melanoma was 99.2%; in the test with SW-620 colon, 108%; with MCF7 breast, 61.1%; in the test with HCT-116 colon, 80.9%; in the test with HCC-2998 colon it was 107%; in the test on KM12 colon it was 19.1%.
As for `O=C(CCC(=O)N1CCOCC1)OCCCCCCSc1ccc([N+](=O)[O-])c2nonc12`, the growth in the test with SR leukemia was -2.69% (active); in the test with RPMI-8226 leukemia, -21.1% (active); in the test with OVCAR-8 ovarian, -6.75% (active); in the test on OVCAR-5 ovarian, -20.1% (active); in the test on OVCAR-4 ovarian, -83.7% (active); in the test on SK-OV-3 ovarian it was 39.8%. The growth in the test on IGROV1 ovarian is -88.7% (active); in the test on OVCAR-3 ovarian, -66.9% (active); in the test with HS 578T breast, -8.04% (active); in the test on NCI/ADR-RES ovarian, 2.86% (active); with T-47D breast, -36.2% (active); in the test with BT-549 breast, -52.5% (active). Moreover, the growth in the test on MDA-MB-435 melanoma was -88.1% (active); with SW-620 colon, -54.9% (active); in the test on MCF7 breast it was -57.7% (active); in the test on HCT-116 colon, -54.7% (active); with HCC-2998 colon, -69.4% (active); in the test on KM12 colon it was -68.7% (active).
For the molecule `C#Cc1ccc(C(=O)NCc2ccc(/C=C/C(=O)c3nccn3C)cc2)cc1`, the growth was 4.33% (active) with SR leukemia; 6.86% (active) in the test with RPMI-8226 leukemia; 26.9% in the test on OVCAR-8 ovarian; 26.8% in the test on OVCAR-5 ovarian; 39% in the test with OVCAR-4 ovarian; 50.2% in the test on SK-OV-3 ovarian. Besides, the growth in the test on IGROV1 ovarian is 13.1%; with OVCAR-3 ovarian, 17.8%; in the test with HS 578T breast, 22.6%; with NCI/ADR-RES ovarian, 9.5% (active); in the test on T-47D breast, 34%; with BT-549 breast, 51%. For the same molecule, the growth in the test with MDA-MB-435 melanoma is 26.2%; in the test with SW-620 colon, 10.5%; with MCF7 breast, 12.2%; with HCT-116 colon it was 14%; with HCC-2998 colon it was 9.76% (active); in the test with KM12 colon it was 15.5%.
Consider `O=C(c1ccc(O)cc1)[C@@H]1CN[C@@]2(C(=O)Nc3ccccc32)[C@H]1c1ccc(F)cc1`, for which the growth was 87.5% in the test with SR leukemia; 95.4% in the test on RPMI-8226 leukemia; 99.2% in the test with OVCAR-8 ovarian; 104% in the test with OVCAR-5 ovarian; 102% in the test with OVCAR-4 ovarian; 115% in the test on SK-OV-3 ovarian. Moreover, the growth was 95.3% in the test with IGROV1 ovarian; 117% in the test on OVCAR-3 ovarian; 110% with HS 578T breast; 99.2% in the test on NCI/ADR-RES ovarian; 99.3% with T-47D breast; 79.7% with BT-549 breast. Moreover, the growth in the test on MDA-MB-435 melanoma was 107%; in the test with SW-620 colon, 105%; with MCF7 breast, 99%; in the test with HCT-116 colon, 104%; in the test on HCC-2998 colon, 113%; with KM12 colon it was 102%.
As to `CCO/C=N/C1=C(C#N)C(c2ccc(Cl)cc2)c2sc3c(C)cccc3c2O1` (configuration not stated), the growth in the test on SR leukemia was 12.2%; in the test on RPMI-8226 leukemia it was 7.03% (active); in the test on OVCAR-8 ovarian, 28%; in the test on OVCAR-5 ovarian, 27.9%; with OVCAR-4 ovarian, 64.3%; with SK-OV-3 ovarian it was 59.4%. The growth is 26.6% in the test on IGROV1 ovarian; -30.6% (active) in the test on OVCAR-3 ovarian; 18.9% in the test on HS 578T breast; 11.7% in the test on NCI/ADR-RES ovarian; 33.5% with T-47D breast; 38.8% with BT-549 breast. Further, the growth is -49.6% (active) in the test with MDA-MB-435 melanoma; 26.5% in the test on SW-620 colon; 14.5% in the test on MCF7 breast; 14.8% in the test with HCT-116 colon; 9.57% (active) in the test on HCC-2998 colon; 15.2% in the test on KM12 colon.
On to `O=C(NNc1nc2cc(F)c(F)cc2n2c(CN3CC4CNCC4C3)ccc12)c1cnccn1` (configuration not stated), for which the growth in the test on SR leukemia is 12%; in the test on RPMI-8226 leukemia it was 20.4%; in the test on OVCAR-8 ovarian, 13.8%; in the test on OVCAR-5 ovarian it was 42.7%; with OVCAR-4 ovarian, 22.8%; with SK-OV-3 ovarian, 13.3%. Moreover, the growth was 14.5% in the test with IGROV1 ovarian; 35.9% with OVCAR-3 ovarian; 72.7% in the test with HS 578T breast; 56.7% in the test on NCI/ADR-RES ovarian; 20.8% in the test on T-47D breast; 28.7% in the test on BT-549 breast. Further, the growth in the test on MDA-MB-435 melanoma was 25.3%; with SW-620 colon it was 23.7%; in the test on MCF7 breast, 10.9%; with HCT-116 colon, 14.8%; with HCC-2998 colon it was 31.7%; in the test on KM12 colon, 15.4%.
Take `O=C(Nc1ccc(F)c(F)c1)c1cc(-c2ccc(F)cc2F)ccc1O`: the growth with SR leukemia is 32.8%; with RPMI-8226 leukemia, -11.4% (active); with OVCAR-8 ovarian, 9.13% (active); in the test with OVCAR-5 ovarian it was 12.1%; in the test with OVCAR-4 ovarian, 10%; in the test on SK-OV-3 ovarian, 6.7% (active). Also, the growth with IGROV1 ovarian was 14.9%; in the test on OVCAR-3 ovarian, 7.32% (active); in the test with HS 578T breast, -0.443% (active); in the test with NCI/ADR-RES ovarian, 2.02% (active); in the test with T-47D breast, 3.6% (active); with BT-549 breast, -1.22% (active). The growth with MDA-MB-435 melanoma was 1.2% (active); in the test on SW-620 colon, 12.3%; in the test on MCF7 breast it was 0.642% (active); with HCT-116 colon, 6.45% (active); in the test with HCC-2998 colon it was 15.5%; in the test on KM12 colon, 0.724% (active).
